From PubChem
F-actin modifier = alters cytoskeleton assembly in HUVEC cells; 91,000 tested, 0.18% active; AID 836; inhibition, % at 2 µM; HUVEC TNFa F-actin phalloidin imaging, high content;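 active = inhibition above the batch mean plus 3 SD and confirmed as a hit by visual image inspection, cut at about 30% in these data, passing the limit was not always enough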
CYP2C9 inh = blocks human cytochrome P450 2C9. P11712. CYP2C9 Supersomes, luciferin-H conversion, luminescence. inhibition, % at 5 µM. 96,000 tested, 20% active. AID 777;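 active = blocking of liver enzyme CYP2C9 beyond about 50% at 5 µM, limit read from the data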
CYP2C19 inh = inhibitors of human CYP2C19; CYP2C19 Supersomes, luciferin-H EGE luminescence, 30 min; AID 778; 96,000 tested, 21% active; inhibition, % at 5 µM;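 active = CYP2C19 inhibition above a set limit at 5 µM in the primary screen, cut at about 50% in these data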
Target sequence (P33261 whole entry, looked up): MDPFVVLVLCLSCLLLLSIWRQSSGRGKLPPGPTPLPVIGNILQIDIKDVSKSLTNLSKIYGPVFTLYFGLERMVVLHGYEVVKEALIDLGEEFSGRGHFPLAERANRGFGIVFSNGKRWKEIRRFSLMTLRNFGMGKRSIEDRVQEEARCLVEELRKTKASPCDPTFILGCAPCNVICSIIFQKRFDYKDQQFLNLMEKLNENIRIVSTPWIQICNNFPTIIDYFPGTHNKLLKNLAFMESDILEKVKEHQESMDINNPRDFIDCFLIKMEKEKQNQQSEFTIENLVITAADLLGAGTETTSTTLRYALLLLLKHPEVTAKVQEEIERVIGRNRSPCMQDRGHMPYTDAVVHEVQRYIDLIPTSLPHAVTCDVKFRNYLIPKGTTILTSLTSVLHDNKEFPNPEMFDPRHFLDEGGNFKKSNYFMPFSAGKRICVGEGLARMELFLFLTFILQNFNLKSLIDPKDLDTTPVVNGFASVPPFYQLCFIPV
E-sel TNF inh = blocks E-selectin expression induced by TNF alpha. HUVEC TNFa-induced E-selectin immunofluorescence, high content. inhibition, % at 2 µM. 120,000 tested, 0.71% active;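 active = inhibition above the batch mean plus 3 SD, and confirmed as a hit on visual image review, cut at about 43% in these data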
CYP2C19 activ = cytochrome P450 2C19 (human) activation | P33261 | recombinant CYP2C19, luciferin-H EGE luminescence; stronger effect = higher value; 0 = fully inhibited enzyme, 1 = untreated enzyme | activation factor at 5 µM | 96,000 tested, under 10 active | AID 1025;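 active = activation factor of at least 2 at 5 µM in the primary screen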
CYP2C9 activ = activators of human CYP2C9 | 96,000 tested, 1.4% active | recombinant CYP2C9, luciferin-H conversion, luminescence; stronger effect = higher value; factor 1 = untreated enzyme, 0 = blocked | activation factor at 5 µM | AID 1024;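 active = activation factor of 2 or more for CYP2C9 at a 5 µM dose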
Numbers stand for hits; i = inactive; nt = not tested or not shown. Most compounds without a hit are left out; they make up all but 22% or so of the library.

SMILES	F-actin modifier	CYP2C9 inh	CYP2C19 inh	E-sel TNF inh	CYP2C19 activ	CYP2C9 activ
O=C(NC1CCCC1)C1CC(c2ccc(F)cc2)=NO1 (stereo not given)	i	i	i	i	i	i
CCOC(=O)C(Cc1ccccc1)NS(=O)(=O)c1ccc(NC(C)=O)cc1 (stereo not given)	i	i	67	i	i	i
CCOc1ccc(N(CC(=O)NCc2ccc(F)cc2)S(=O)(=O)c2c(C)noc2C)cc1	nt	i	i	nt	i	i
O=C(CSc1nnc(C2CCCCC2)n1Cc1ccccc1)NCc1ccco1	i	66	i	i	i	i
CCCCn1nc2cc(C(=O)NCc3cc(C(F)(F)F)cc(C(F)(F)F)c3)ccc2c1OC	i	i	i	nt	i	i
CC(NC(=O)c1ccccc1O)c1ccccc1 (stereo not given)	i	i	58	i	i	i
COc1ccc(C2SCC(=O)N2c2c(C)n(C)n(-c3ccccc3)c2=O)cc1OC (stereo not given)	i	i	i	i	i	i
CCOc1cc(S(=O)(=O)N2CCOCC2)ccc1F	i	i	57	i	i	i
Cc1ccc(C)c(C(=O)CC2(O)C(=O)N(C)c3ccccc32)c1 (stereo not given)	i	i	i	i	i	i
Cc1cc(SCC(=O)c2ccc(O)c(O)c2)nc2ccccc12	nt	nt	nt	i	nt	nt
NC(=O)c1oc2ccccc2c1NC(=O)CCc1ccccc1	nt	i	82	i	i	2.2
O=S(=O)(NCc1ccco1)N1CCOCC1	i	i	i	i	i	i
COc1ccccc1NC(C)=O	nt	i	i	nt	i	i
O=C1Nc2ccc(Br)cc2C1(O)Cc1ccncc1 (stereo not given)	i	83	56	i	i	i
CCC(Sc1nnc(C)s1)C(=O)Nc1nccs1 (stereo not given)	nt	i	i	i	i	i
O=[N+]([O-])c1cccc(C(=S)N2CCN(c3ccccc3F)CC2)c1	nt	nt	nt	i	nt	nt
COc1ccc(S(=O)(=O)N(CCc2ccccc2)CC(=O)O)cc1	i	65	53	i	i	i
CCOC(=O)c1cnc(-c2ccccc2)nc1N	i	64.2	85.4	i	i	i
FC(F)(F)c1ccccc1Nc1nccs1	i	i	i	i	i	i
Cc1ccc(C(=O)COC(=O)CNC(=O)c2cccs2)cc1	i	i	i	i	i	i
Cc1cccc(NS(=O)(=O)c2ccccc2)n1	nt	i	i	i	i	i
CC1=C(C(=O)OCC(C)C)C23C(=O)c4ccccc4C2(O1)OC(N)=C3C#N (stereo not given)	i	68	86	nt	i	i
Cc1ccc(-c2nnn(CC(=O)Nc3ccccc3-c3ccccc3)n2)c(-n2cnnn2)c1	i	52	i	i	i	i
N#Cc1cnc(Nc2nc3ccccc3o2)nc1-c1ccccc1	nt	61.6	i	i	i	i
C=C(C)CSc1nc2nc(C)c(Br)cc2[nH]1	i	i	55	i	i	i
SMILES	F-actin modifier	CYP2C9 inh	CYP2C19 inh	E-sel TNF inh	CYP2C19 activ	CYP2C9 activ
O=C1CCCN1CCC1CCN(C2CC(=O)N(c3ccc(F)cc3)C2=O)CC1 (stereo not given)	nt	i	i	i	i	i
COc1ccc(C2CC(C(F)(F)F)n3nc(C(=O)O)c(Cl)c3N2)cc1OC (stereo not given)	i	i	i	i	i	i
C/C(CCc1ccc2c(c1)OCO2)=N\N=C1\NC(=O)CC(C(=O)Nc2ccc(Cl)cc2)S1 (stereo not given)	i	75	i	i	i	i
Cc1nc(NC(=O)c2ccccc2)sc1-c1csc(NCCc2ccccc2)n1	i	77.7	i	i	i	i
CCOC(=O)N1CCC2(CC1)C(C#N)=C(N)OC1=C2C(=O)CC(C)(C)C1	i	54	i	i	i	i
Cc1ccccc1Cn1nnc(C(=O)Nc2cccc(C)c2C)c1N	i	i	54.3	i	i	i
CCOC(=O)c1cc2c(ccn2C)n1CC(=O)N1CCC(Cc2ccccc2)CC1	nt	i	i	95.8	i	i
CC(Sc1cccc(C(F)(F)F)c1)C(=O)NC(N)=O (stereo not given)	nt	i	i	nt	i	2.4
CCN(C1CCCCC1)S(=O)(=O)c1ccc(S(=O)(=O)NCCc2ccncc2)cc1	nt	100	96	i	i	i
CCOC(=O)c1[nH]c2c(c1C)C(=O)CC(c1ccc(F)cc1)C2 (stereo not given)	nt	88	i	i	i	i
Cc1cc(F)ccc1S(=O)(=O)Nc1ccccc1C(=O)Nc1ccccc1N1CCOCC1	i	86.8	83.3	i	i	i
O=C(Nc1ccccc1F)C1CCCN(S(=O)(=O)c2cccc3cccnc23)C1 (stereo not given)	i	i	76	i	i	i
CCOC(=O)c1cnc2c(-c3ccc(Cl)cc3)c(C)nn2c1N	i	nt	nt	i	nt	nt
COc1ccc(C)cc1S(=O)(=O)N1c2ccccc2CC1C (stereo not given)	i	96.1	95.6	i	i	i
CCNC(=S)NNC(=O)c1cc(-c2cccc(C)c2)nc2ccccc12	i	51.8	i	i	i	i
O=C(Nc1ccc(Cl)cc1)N1CCN(c2ccc3nnc(-c4ccc(F)cc4)n3n2)CC1	nt	56	i	i	i	i
CCCc1cc(C(=O)NCCc2ccccc2)no1	nt	i	63	i	i	i
Cc1ccc(NC(=O)N2C(=O)C3(OCCO3)c3ccccc32)cc1	i	i	59.9	i	i	i
C=CCSC1=NC(N)=C(C#N)C2(CCCCC2)C1C(N)=O (stereo not given)	nt	i	89	i	i	i
O=S(=O)(Cc1cc(N2CCOCC2)nc(-c2ccccn2)n1)c1ccccc1	nt	nt	nt	i	nt	nt
Nc1c(S(=O)(=O)c2cccs2)c2nc3ccccc3nc2n1/N=C/c1cccc(O)c1	i	80	i	i	i	i
CC(=O)N(c1ccccc1)C1SC(=O)N(c2ccccc2)C1=O (stereo not given)	i	i	i	nt	i	i
Cc1cc(NC(=O)CSc2nc3cc4c(cc3c(=O)n2CCc2ccccc2)OCO4)no1	nt	i	59	i	i	i
COc1ccccc1C(C)NCC(=O)Nc1ccccc1C(F)(F)F (stereo not given)	nt	nt	nt	i	nt	nt
CCCCCNc1nc2ccccc2nc1NS(=O)(=O)c1cccs1	i	68	i	i	i	i
SMILES	F-actin modifier	CYP2C9 inh	CYP2C19 inh	E-sel TNF inh	CYP2C19 activ	CYP2C9 activ
O=C(CSc1nccc(=O)[nH]1)Nc1ccc(F)c(Cl)c1	i	i	i	i	i	i
CSc1n[nH]c(NCc2ccc(C)cc2)n1	i	nt	nt	i	nt	nt
COc1cc(OC)c(C2CC(=O)N3CN(c4ccc(C)cc4)CSC3=C2C#N)cc1OC (stereo not given)	i	i	i	nt	i	i
Cc1cc(NCCCN)nc(-c2ccccc2O)n1	i	i	i	i	i	i
CCC(C)(C)NC(=O)C1CCN(c2nc(C)cc(C)n2)CC1	nt	i	i	nt	i	i
COCCOC(=O)C1=C(N)Oc2c(oc(CO)cc2=O)C1c1ccccc1F (stereo not given)	i	i	i	i	i	i
Cc1nn(C(C)C(=O)NCCCc2ccccc2)c(=O)c2cc3occc3n12 (stereo not given)	i	68.4	71.4	i	i	i
COc1ccc(C(=O)C2=NN(C(C)=O)CC2c2ccco2)cc1 (stereo not given)	nt	nt	nt	i	nt	nt
